# Sampled rows, rich in hits. Any-hit rate of the full collection: about 0.39%.
# TSG101-PTAP inh: blocks PTAP/TSG101 interaction to inhibit HIV-1 budding. Fluorescence polarization, FITC-PTAP peptide / Tsg101 binding. Potency, µM (doses to about 115 µM), for the others: at the highest dose activity change, negative = inhibition, most hits filed as inhibitors. 340,000 tested, under 10 active. AID 493005; active = well fitted inhibition curve with a large enough effect in the main read-out, with a control signal flat, not every such curve was filed as active; inconclusive = small, poorly fitted or top-dose-only effect, or effect the other way, or a change in a side signal; inactive = no such curve, though single readings can be large or run the other way; note: % of control where 0% means no effect
# Target sequence (Q99816 whole entry, looked up): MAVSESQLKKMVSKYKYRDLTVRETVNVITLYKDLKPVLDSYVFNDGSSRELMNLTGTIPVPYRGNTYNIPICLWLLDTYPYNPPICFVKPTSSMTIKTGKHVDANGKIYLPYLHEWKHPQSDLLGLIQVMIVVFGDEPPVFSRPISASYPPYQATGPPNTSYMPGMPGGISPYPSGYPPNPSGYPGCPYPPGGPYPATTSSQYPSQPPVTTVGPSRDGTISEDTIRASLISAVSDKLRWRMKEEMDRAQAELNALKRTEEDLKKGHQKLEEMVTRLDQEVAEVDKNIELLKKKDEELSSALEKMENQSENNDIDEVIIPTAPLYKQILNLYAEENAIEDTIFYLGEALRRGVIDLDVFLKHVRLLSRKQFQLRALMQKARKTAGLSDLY
#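 Fluorescence polarization binding of Tsg101 binding domain (10 uM final) to FITC-labeled PTAP peptide (50 nM final) in HEPES pH 7.5 buffer with NaCl, Tween 20, EDTA, TCEP. Compounds added before peptide; binding 20 min at RT.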
# Pin1 inh: blocks the human prolyl isomerase Pin1. Potency, µM (doses to about 115 µM), for the others: at the top dose activity, negative = inhibition, most hits filed as inhibitors. Q13526. Pin1 FP peptide displacement, HiFluor488, 10 min. actives 0.009% (n = 390,000); active = well fitted inhibition curve with a large enough effect in the polarisation, with a control signal flat, not every such curve was filed as active; inconclusive = small, poorly fitted or top-dose-only effect, or effect the other way, or a change in a side signal; inactive = no such curve, though single readings can be large or run the other way; the % refers to the polarisation; note: % is set by controls: 0 for no effect and ±100 for the full control effect
# Target sequence (Q13526 whole entry, looked up): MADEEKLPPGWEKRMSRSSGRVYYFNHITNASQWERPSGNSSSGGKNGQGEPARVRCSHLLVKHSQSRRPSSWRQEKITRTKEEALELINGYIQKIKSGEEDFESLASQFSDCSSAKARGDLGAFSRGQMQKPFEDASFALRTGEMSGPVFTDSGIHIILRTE
# A-T KAP1 phos: candidate therapy for ataxia-telangiectasia; F2112 A-T fibroblasts, KAP-1 phosphorylation AlphaLISA; neocarzinostatin DNA damage 30 min before lysis; Potency, µM (top dose mostly 57.5 µM), for inactives: at the top dose activation, hits mostly activators; actives 0.19% (n = 320,000); AID 485349; note: % of control where 0% means no effect; nearly all actives have a fitted effect of over 45% in size
#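 hTERT-immortalized A-T patient fibroblasts (F2112), 500 cells/well in OPTI-MEM, 1% FBS, got compounds for 60 min, then NCS for 30 min at 37C. Lysates were then assayed for phospho-KAP-1 by AlphaLISA (anti-pKAP1 donor, anti-KAP1 acceptor beads), 6 hr at 25C.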
# PKM2 act: increases activity of human pyruvate kinase M2; actives 0.34% (n = 260,000); P14618; purified PKM2, Kinase-Glo ATP luminescence, activation; response scale: 0% is enzyme alone, no compound; Potency, µM (doses to about 57.5 µM), for the others: at the highest dose activation, hits mostly activators; note: % is set by controls: 0 for no effect and ±100 for the full control effect; nearly all actives have a fitted effect of over 55% in size
#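 Purified hPK-M2 (>95% pure) converted ADP (0.1 mM final) to ATP with 0.5 mM PEP in 50 mM imidazole pH7.2, KCl, MgCl2, Tween 20, BSA; 1 h at room temperature. ATP detected by Kinase-Glo luminescence.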
# * marks the source's active call; other numbers are inactive results; ? = inconclusive; . = no result given; [ ] = dose if it differs, or a comment. Unless noted, calls come from the whole dose curve; as a rule, active = well fitted activation curve with a large enough effect; inconclusive = small, poorly fitted or top-dose-only effect; inactive = no such curve, though single readings can be large or run the other way. Potency is the fitted concentration of half-maximal effect.
SMILES,TSG101-PTAP inh,Pin1 inh,A-T KAP1 phos,PKM2 act
O=C(CCCc1cccs1)N1CCN(S(=O)(=O)c2ccccc2Br)CC1,-5%,5%,9%,11µM*
Cc1ccc(S(=O)(=O)N2CCN(c3nc(C#N)nc4ccccc34)CC2)cc1,.,40%,.,.
CCN(Cc1ccncc1)S(=O)(=O)c1ccc(C(C)=O)cc1,0%,-5%,-10%,22µM*
COc1ccccc1CNC(c1ccccc1)c1ccccc1,-6%,-6%,28µM*,0%
O=C(OCc1nc2ccccc2s1)C1CCN(S(=O)(=O)c2cccs2)CC1,-4%,18%,0%,8.9µM*
COC(=O)CCCC1=CC2=CC(=O)C(C)(OC(=O)c3cccs3)C(=O)C2=CN1C1CC1 (stereo not drawn),1%,-15%,-19%,-1%[11.5 µM]
CCn1c(C)c(C)c2cc(C(=O)NCCc3ccco3)ccc21,-2%,5%,-3%,28µM*
O=S(=O)(c1ccc2c(c1)OCCO2)N1CCN(S(=O)(=O)c2ccccc2Cl)CC1,.,-15%,.,.
CNc1cc2c(cc1S(=O)(=O)Nc1ccc(C)c(C)c1)CCC(=O)N2,.,0%,.,.
O=C(NCCc1c[nH]c2ccccc12)c1ccccc1,0%,-2%,-1%,-2%[11.5 µM]
Cc1oc2c(C)c(O)ccc2c(=O)c1-c1nncn1-c1ccccc1,5%,?,0%,18µM*
CCc1nnc(NC(=O)C(CC)CC)s1,0%,3%,40µM*,-1%
COc1ccc(C=O)cc1COc1ccc(NC(C)=O)cc1,.,2%,.,.
CCOc1ccccc1CNC(c1ccccc1)c1ccccc1,-5%,3%,?,2%
COc1ccc(S(=O)(=O)Nc2ccc(-n3cccc3)cc2)cc1,0%,1%,1%,10µM*
COC(=O)c1cc(F)c(S(=O)(=O)N2CCN(S(=O)(=O)c3ccc4c(c3)OCCO4)CC2)cc1F,.,-4%,.,.
C/C=C/C=C/C(=O)N1CC2(CC(c3cccc(NC(=O)/C=C/C)c3)=NO2)C[C@@H]1C(N)=O (stereo partly drawn),.,?,13%,8.9µM*
COCCn1c(-c2ccc(-c3ccccc3Cl)o2)nc2c1c(=O)[nH]c(=O)n2CC(C)C,-6%,?,6%,28µM*
CC(=O)Nc1sc(N/N=C\c2ccc(O)cc2)nc1-c1cccs1,-4%,5%,50%,22µM*
Cc1cc2[nH]c(=O)c(=O)[nH]c2cc1S(=O)(=O)Nc1cccc(Cl)c1C,-2%,5%,7%,16µM*
CNC(=O)c1[nH]nc2c1CCc1cc(OC)ccc1-2,-9%,1%,10µM*,.
CC(=O)Nc1cccc(C(=O)/C=C/c2ccc(Br)cc2)c1,0%,?,25µM*,-2%
c1ccc(CNCc2nnc(-c3cc4ccccc4[nH]3)s2)cc1,.,-2%,.,.
Clc1ccc(C2=NN(c3ccccc3)C(c3ccco3)C2)cc1 (stereo not drawn),-3%,-5%,25µM*,16%
COc1ccc(-c2ccc3ncnc(NCc4ccc(C)o4)c3c2)cc1OC,.,2%,.,.
SMILES,TSG101-PTAP inh,Pin1 inh,A-T KAP1 phos,PKM2 act
CN1CCCC1CCNc1ncnc2ccc(-c3ccc4c(c3)OCO4)cc12 (stereo not drawn),.,-6%,.,.
CC1CCN(CCCNC(=O)c2cn(C)c3ccc(S(=O)(=O)N4CCCC4)cc3c2=O)CC1,0%,2%,-4%,-12%
COc1ccc(CCn2c(S)nc3ccccc3c2=O)cc1,1%,-1%,1.8µM*,.
CCn1nc(C)c(CNC(=O)c2cc(COc3ccc(F)cc3Cl)on2)c1C,-4%,0%,1.6µM*,-4%
N#Cc1nc(Nc2cccc(Br)c2)nc(NC2CCCC2)n1,.,69%,.,.
CCc1nc2ccccc2n1Cc1cc(=O)n2cc(C)ccc2n1,-5%,0%,13%,16µM*
COc1ccc(NC(=O)CN(c2ccc([N+](=O)[O-])cc2)S(=O)(=O)c2ccccc2)c(OC)c1,-6%,0%,-2%,4%
COc1ccc(NS(=O)(=O)c2cc3c(cc2C)NC(=O)CO3)c(OC)c1,-1%,3%,6%,7%
CCCCNS(=O)(=O)c1ccc2nc(SCC(=O)c3ccc(C#N)cc3)[nH]c2c1,1%,?,12%,22µM*
COc1ccc2c(c1)Oc1ncn(CCN3CCOCC3)c(=N)c1C2c1ccc(OC)c(OC)c1 (stereo not drawn),.,-5%,.,.
COC(=O)N1C(=O)[C@](c2ccccc2)(C2CCCCC2)N1C(=O)OC,4%,1%,16%,-1%
Cc1ccccc1NS(=O)(=O)c1cc2c(cc1C)NC(=O)CO2,-1%,1%,7%,5.6µM*
NC(=O)CC(NC(=O)Cc1ccc(Cl)cc1)c1ccc(NCC2CC2)c([N+](=O)[O-])c1 (stereo not drawn),4%,40%,-36%,21%
CC(=O)Oc1ccc(C(=O)COC(=O)CNC(=O)COc2ccccc2C)cc1,.,-2%,.,.
Nc1nc(N)c2c(OCC3CCN(Cc4ccccc4F)CC3)cccc2n1,.,-2%,.,.
COc1ccc(CCNC(=O)Nc2ccc(F)cc2F)cc1OC,-3%,-2%,10µM*,.
C=C(C)C(=O)Nc1cccc(C2=NOC3(C2)C[C@@H](C(N)=O)N(C(=O)/C=C/C=C/C)C3)c1 (stereo partly drawn),0%,.,-10%,13µM*
CS(=O)(=O)Nc1ccc(C2=NN(C(=O)c3ccco3)C(c3ccc(F)cc3)C2)cc1 (stereo not drawn),-1%,13%,-2%,13µM*
CCCCCOC(=O)c1[nH]c2c(c1C)C(=O)CC(c1ccco1)C2 (stereo not drawn),1%,1%,-24%,16µM*
Cc1ccc(CN(C)C(=O)c2ccccc2Oc2ccccc2)o1,-5%,0%,6%,28µM*
CCc1nc(N2CCCC(C)C2)c2oc3ccccc3c2n1 (stereo not drawn),-8%,6%,40µM*,-19%
CCOC(=O)N1CCN(C(=O)Nc2ccc3nc(C)c(C)nc3c2)CC1,1%,-1%,40µM*,-19%
COc1ccc(/C=C/c2nnc(NC(=O)COc3ccc(Cl)cc3)s2)cc1,.,7%,.,.
COc1cccc(CN2C(=O)c3cccc(N)c3C2=O)c1,-6%,?,25µM*,20%
O=C1S/C(=C/c2ccc(N3CCOCC3)o2)C(=O)N1Cc1c(F)cccc1Cl,?,?,-1%,?
SMILES,TSG101-PTAP inh,Pin1 inh,A-T KAP1 phos,PKM2 act
CC(C)Oc1cccc(-c2ccnc(N3CCC(C(N)=O)CC3)n2)c1,.,-1%,.,.
CCNc1nc(NCC)nc(OCCOC(=O)c2ccccc2)n1,-1%,-8%,2%,14µM*
CCN1CCN(Cc2ccc(NC(=O)c3ccc(C)c(NC(=O)c4csc(-c5ccncc5)n4)c3)cc2C(F)(F)F)CC1,-6%,9%,40µM*,-21%
CCc1cccc(NS(=O)(=O)c2ccc3c(c2)NC(=O)CC(=O)N3)c1,-1%,-1%,-1%,9%
FC(F)(F)c1cc(CCN2C(=S)NC[C@@H]2c2ccccc2)cc(C(F)(F)F)c1,-1%,?,35µM*,-5%
Cn1c2ccccc2c2nnc(SCC(=O)Nc3cccc(C(=O)O)c3)nc21,1%,4%,-2%,.
CCSc1nc2ccccc2n1C(=O)/C=C/c1ccc(OC)c(OC)c1,0%,1%,22µM*,1%

# From PubChem BioAssay
